62 compounds from PubChem BioAssay AID684 (PCMD, 2007) can be followed below.

Screen size: about 62,000 compounds; about 95 (0.2%) were called active. The sample holds actives, similar compounds and a random draw of the others, so the mix is not that of the screen. Unmarked numbers belong to inactive results. No stated cut-off is given here; in the data, active means inhibition above about 20% (passing the limit was not always enough); inactive means the rest.

For the assay, the target named is Coagulation factor XII (Homo sapiens) (UniProt P00748). As to the kind of experiment: human factor XIIa inhibitors, primary screen, biochemical, pooled compound mixtures, fluorogenic substrate (AID 684).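 Further: 0% = enzyme without compound and 100% = no enzyme blank.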 To be noted: purified FXIIa, at 5 µM, active compounds read high.
Sequence of Coagulation factor XII (Homo sapiens) (P00748 20-372 limits assumed): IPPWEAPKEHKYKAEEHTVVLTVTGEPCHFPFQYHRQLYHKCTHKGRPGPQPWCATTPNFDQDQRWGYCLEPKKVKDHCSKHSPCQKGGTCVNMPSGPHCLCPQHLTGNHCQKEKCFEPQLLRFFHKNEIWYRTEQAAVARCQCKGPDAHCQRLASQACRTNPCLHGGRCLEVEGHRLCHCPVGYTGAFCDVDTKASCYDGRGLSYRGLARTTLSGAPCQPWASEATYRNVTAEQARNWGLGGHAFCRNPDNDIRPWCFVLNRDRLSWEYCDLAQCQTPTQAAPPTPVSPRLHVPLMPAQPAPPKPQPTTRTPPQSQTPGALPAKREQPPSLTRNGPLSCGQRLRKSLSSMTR
Sequence of Coagulation factor XII (Homo sapiens) (P00748 373-615 limits assumed): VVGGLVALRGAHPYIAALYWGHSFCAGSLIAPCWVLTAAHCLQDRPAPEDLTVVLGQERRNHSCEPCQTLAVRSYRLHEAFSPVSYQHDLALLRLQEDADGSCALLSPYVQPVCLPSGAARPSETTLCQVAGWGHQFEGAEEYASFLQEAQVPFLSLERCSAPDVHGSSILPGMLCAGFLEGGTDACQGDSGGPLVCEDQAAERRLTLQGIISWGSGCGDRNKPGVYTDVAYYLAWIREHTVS
With `O=C(c1ccc(-n2cnnn2)cc1)N1CCN(C(c2ccccc2)c2ccccc2)CC1`, the inhibition was 1.76%.
Regarding `CCCN(c1ccc(C(C)C)cc1)S(=O)(=O)c1c(C)[nH]c(=O)[nH]c1=O`, the inhibition was -19%.
As for `c1ccc(-c2noc(-c3cccs3)n2)nc1`, the figure is 3.97%; as for `CCOC(=O)CCC(=O)OCC(=O)NC(C)C1CC2CCC1C2` (configuration not stated), 20.1%.
`Cc1csc(NC(=O)CN2CCCCCC2)n1`: the inhibition is 7.17%.
The value for `COc1ccccc1N1CCN(C(=O)c2c(-c3c(Cl)cccc3Cl)noc2C)CC1` was -18.6%.
In the case of `CCCn1nnc2sc3c(c2c1=O)CCC(C)C3` (configuration not stated), the inhibition is 1.96%.
Take `O=C1Nc2ccccc2C12Nc1ccccc1S2` (configuration not stated): the inhibition is -1.23%.
For the compound `CCCn1c(SCC(=O)N2CCc3ccccc32)nnc1-c1ccncc1`, the inhibition was -0.835%.
As for `COc1cccc(N(CC(=O)Nc2cccc(N(C)S(C)(=O)=O)c2)S(C)(=O)=O)c1`, the figure is -3.08%; as for `CCOC(=O)Cc1c(C)nc2c(C#N)c(C)nn2c1C`, -16%.
The value for `Cc1cc2ccccc2n2c(SCC(=O)N3CCN(C(=O)c4ccco4)CC3)nnc12` was -6.12%; that for `O=C(/C=N/O)Nc1ccccc1` was 1.18%; that for `Cc1ccc(Nc2cc(=O)n(C3CCCCC3)c(=O)[nH]2)cc1C` was 5.68%.
As for `COC(=O)CSc1nc(C2CC2)nc2ccccc12`, the inhibition was -5.91%.
The value for `CCS(=O)(=O)n1nc(-c2ccccc2)nc1SCc1ccccc1` was 6.08%; that for `COc1cccc(-c2nnc(N(C)C(=O)c3ccno3)s2)c1` was 7.52%.
As for `CC1(C)CC(=O)c2sc(N)nc2C1`, the inhibition was 4.78%.
The value for `COc1cccc(Oc2ccc(N)cc2)c1` was -12.6%; that for `CC1CCCCC1NC(=O)CSc1nnc(N)s1` (configuration not stated) was 4.21%; that for `O=C(CN1C(=O)COc2ccccc21)NCCN1CCc2ccccc2C1` was 2.87%.
As for `CCN1CCCC1CNC(=O)Cn1cnc2ccc(S(=O)(=O)N3CCC(C)CC3)cc2c1=O` (configuration not stated), the inhibition was 9.9%.
As for `Cc1nc2ccc(S(=O)(=O)NCC(=O)NCCN3CCCCC3C)cc2s1` (configuration not stated), the figure is 9.34%; as for `COC(=O)C1=CN(C)C=C(C(=O)OC)C1c1ccc(Cl)cc1Cl`, -3.3%.
As for `C=CCn1c(COc2ccccc2F)nnc1SCC(=O)N1CC(=O)Nc2ccccc21`, the figure is 1.16%.
The value for `O=C(O)c1ccc(COCC(F)(F)F)cc1` was 7.12%.
Consider `O=C1CC(Cc2ccccc2)C(=O)N1c1ccc(Cl)cn1` (configuration not stated), for which the inhibition is -17.9%.
For the compound `Cc1ccc2cccc(O)c2[n+]1[O-]`, the inhibition is 6.81%.
Turning to `CC1CCC(NC(=O)c2ccc(N3CCCC3=O)cc2)CC1` (configuration not stated), the inhibition is -12.2%.
The value for `CC12CCC(C(=O)N3CCN(c4ncccn4)CC3)(c3nc4ccccc4nc31)C2(C)C` (configuration not stated) was 11.8%; that for `Cc1nn(-c2cc(Cl)ccc2N)c(=O)c2ccccc12` was 4.62%; that for `CC(NC(=O)c1ccc(Cl)cc1)C(=O)N1CCCCC1` (configuration not stated) was 6.69%.
The value for `Cc1ccc2c(c1)C(O)(CC(=O)c1cccnc1)C(=O)N2` (configuration not stated) was 10.7%; that for `CCN(CC)c1ccc2cc(C(=O)O)c(=O)oc2c1` was -2.87%.
Regarding `CCOC(=O)N1CCN(C(=O)Cc2ccc(-n3c(=S)[nH]c4ccccc4c3=O)cc2)CC1`, the inhibition is 7.08%.
Regarding `CCCCn1c(=S)[nH]c2ncccc2c1=O`, the inhibition is 4.05%.
The value for `Cn1nnc(NC(=O)CSc2ncn[nH]2)n1` was 4.66%.
Regarding `CCC1=[N+]([O-])C(C)(/C(C)=N\O)N(O)C1(C)C` (configuration not stated), the inhibition is -9.09%.
Consider `CCOC(=O)c1cccc(NC(=O)CCn2nnc3ccccc32)c1`, for which the inhibition is -0.18%.
As for `c1nnc2c3c4c(sc3ncn12)CCC4`, the figure is -20.4%; as for `Cc1ccnc(SCCn2c(N(C)Cc3ccccc3)nc3c2c(=O)n(C)c(=O)n3C)n1`, 5.5%; as for `CC1(C)C2CCC1(C)C(OC(=O)CCn1ccnc1)C2` (configuration not stated), 3.17%.
Consider `CCOC(=O)N1CCC(NC(=O)c2cnn3ccccc23)CC1`, for which the inhibition was 2.9%.
The value for `Cc1noc(C)c1S(=O)(=O)N(CC(=O)NCc1ccc(Cl)cc1)c1ccc2c(c1)OCO2` was -1.99%.
As for `Cc1ccc(Cn2ccc(NC(=O)C3C4CCC(C4)C3C(=O)O)n2)cc1` (configuration not stated), the figure is -2.65%.
As for `COc1ccc(-n2ncc3c(N4CCCc5ccccc54)ncnc32)cc1`, the figure is -15%.
`CCn1c(SCC(=O)Nc2ccc3c(c2)OCCO3)nc2c(c1=O)SC(C)C2` (configuration not stated): the inhibition was 11.3%.
As for `COC(=O)c1oc2ccc(Br)cc2c1NC(C)=O`, the inhibition was 8.62%.
The value for `COCC(C)N=CC1=C(O)CC(C)(C)CC1=O` (configuration not stated) was 3.32%.
As to `Cc1ccc(-n2ncc3c(N4CCN(c5ccc(F)cc5)CC4)ncnc32)c(C)c1`, the inhibition is 2.92%.
As to `N#CCCN1CCN(S(=O)(=O)c2ccc(S(=O)(=O)NC3CCCCC3)cc2)CC1`, the inhibition is 4.97%.
As for `O=C(COc1ccccc1)N1CCc2ccccc2C1`, the inhibition is 9.32%.
The value for `Nn1c(SCC(=O)NC(=O)NC2CCCC2)nnc1-c1ccccc1F` was 3.32%; that for `Cc1ccc(SCc2cc(=O)[nH]c(N3CCCCC3)n2)cc1` was 3.87%.
`Cn1cc(S(=O)(=O)N2CCC(Cc3ccccc3)CC2)c(=O)n(C)c1=O`: the inhibition is -15.8%.
As for `CCCn1c(SCC(N)=O)nnc1C(C)C`, the figure is -14.3%; as for `COc1cccc(NC(=O)CN(C)S(=O)(=O)c2ccc(C)cc2)c1`, 23% (active).
As for `CC(=O)Nc1ccc(S(=O)(=O)Nc2nc3n(n2)C(c2ccccc2)CC(=O)N3)cc1` (configuration not stated), the inhibition was -18.2%.
The value for `CCCCOC(=O)Nc1nccs1` was 0.87%; that for `CCOC(=O)C1CCN(C(=O)CC2C(=O)N(Cc3ccccc3)C(C)c3nc4ccccc4n32)CC1` (configuration not stated) was 4.71%; that for `CCOC(=O)c1sc(NC(=S)n2cc(C)cn2)c(C(=O)OCC)c1C` was 7.4%.
On to `CC(C)Cn1c(CN(Cc2ccccc2)Cc2ccccc2)nc2c1c(=O)n(C)c(=O)n2C`, for which the inhibition was 2.03%.
